About 83,000 compounds went through this panel and 20% of them were active in at least one assay; those are over-represented in the sample as a whole.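 A percent growth of 40 corresponds to 60% growth inhibition; 0 means no net growth; -100 means all cells died. Active threshold: below 10.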 Active and inactive are the calls of the source.
How the values were obtained:
Assay in all cases: NCI-60 one-dose screen, 48 h (100 = growth as untreated, 0 = no growth, -100 = all killed)
Conditions in all cases: 10 µM unless noted
DU-145 prostate = tested on: DU-145 prostate
K-562 leukemia = tested on: K-562 leukemia
MALME-3M melanoma = tested on: MALME-3M melanoma
MDA-MB-231 breast = tested on: MDA-MB-231 breast
RXF 393 renal = tested on: RXF 393 renal
SF-268 CNS = tested on: SF-268 CNS
SF-295 CNS = tested on: SF-295 CNS
SF-539 CNS = tested on: SF-539 CNS
UACC-257 melanoma = tested on: UACC-257 melanoma
M14 melanoma = tested on: M14 melanoma
HCT-15 colon = tested on: HCT-15 colon
HT29 colon = tested on: HT29 colon
SNB-75 CNS = tested on: SNB-75 CNS
SNB-19 CNS = tested on: SNB-19 CNS
U251 CNS = tested on: U251 CNS
PC-3 prostate = tested on: PC-3 prostate
SK-MEL-5 melanoma = tested on: SK-MEL-5 melanoma
UACC-62 melanoma = tested on: UACC-62 melanoma
LOX IMVI melanoma = tested on: LOX IMVI melanoma
SK-MEL-28 melanoma = tested on: SK-MEL-28 melanoma

Measured: growth

CC1=CCc2ccccc21
inactive: DU-145 prostate 111% | K-562 leukemia 94.1% | MALME-3M melanoma 101% | MDA-MB-231 breast 94.5% | RXF 393 renal 111% | SF-268 CNS 110% | SF-295 CNS 101% | SF-539 CNS 112% | UACC-257 melanoma 105% | M14 melanoma 105% | HCT-15 colon 109% | HT29 colon 95.7% | SNB-75 CNS 83.9% | SNB-19 CNS 101% | U251 CNS 103% | PC-3 prostate 86.2% | SK-MEL-5 melanoma 101% | UACC-62 melanoma 86.2% | LOX IMVI melanoma 105% | SK-MEL-28 melanoma 104%

Cc1ccccc1OC(=O)c1cccc(Cl)c1
inactive: DU-145 prostate 126% | K-562 leukemia 95.4% | MALME-3M melanoma 97.3% | MDA-MB-231 breast 118% | RXF 393 renal 113% | SF-268 CNS 101% | SF-295 CNS 122% | SF-539 CNS 101% | UACC-257 melanoma 111% | M14 melanoma 110% | HCT-15 colon 104% | HT29 colon 103% | SNB-75 CNS 86.2% | SNB-19 CNS 109% | U251 CNS 129% | PC-3 prostate 92.2% | SK-MEL-5 melanoma 103% | UACC-62 melanoma 105% | LOX IMVI melanoma 98% | SK-MEL-28 melanoma 113%

Cc1ccccc1-n1nnc(C(=O)Nc2nc3ccc(F)cc3s2)c1C
inactive: DU-145 prostate 66.9% | K-562 leukemia 35.3% | MALME-3M melanoma 50.6% | MDA-MB-231 breast 82% | RXF 393 renal 65.6% | SF-268 CNS 73% | SF-295 CNS 60.5% | SF-539 CNS 79.9% | UACC-257 melanoma 55.7% | M14 melanoma 49.3% | HCT-15 colon 61.1% | HT29 colon 73.2% | SNB-75 CNS 64% | SNB-19 CNS 63.7% | U251 CNS 76.8% | PC-3 prostate 47.5% | SK-MEL-5 melanoma 24.5% | UACC-62 melanoma 59.2% | LOX IMVI melanoma 75% | SK-MEL-28 melanoma 57.3%

c1nc(N2CCOCC2)c2[nH]ccc2n1
inactive: DU-145 prostate 106% | K-562 leukemia 92.7% | MALME-3M melanoma 109% | MDA-MB-231 breast 107% | RXF 393 renal 117% | SF-268 CNS 102% | SF-295 CNS 112% | SF-539 CNS 111% | UACC-257 melanoma 105% | M14 melanoma 103% | HCT-15 colon 105% | HT29 colon 96% | SNB-75 CNS 97.6% | SNB-19 CNS 107% | U251 CNS 100% | PC-3 prostate 107% | SK-MEL-5 melanoma 111% | UACC-62 melanoma 103% | LOX IMVI melanoma 99.8% | SK-MEL-28 melanoma 106%

O=C(Nc1cccc(C2=NCCN2)c1)c1cccc(C(=O)Nc2cccc(C3=NCCN3)c2)c1
inactive: DU-145 prostate 107% | K-562 leukemia 96.6% | MALME-3M melanoma 97.1% | MDA-MB-231 breast 101% | RXF 393 renal 102% | SF-268 CNS 96.4% | SF-295 CNS 99% | SF-539 CNS 95.7% | UACC-257 melanoma 95.8% | M14 melanoma 99% | HCT-15 colon 97.6% | HT29 colon 110% | SNB-75 CNS 86.2% | SNB-19 CNS 98% | U251 CNS 101% | PC-3 prostate 99% | SK-MEL-5 melanoma 99.1% | UACC-62 melanoma 94.3% | LOX IMVI melanoma 91.4% | SK-MEL-28 melanoma 102%

CC(C)=CC/C=C(/C)[C@H]1CC[C@]2(C)[C@@H]1CC[C@@H]1[C@@]3(C)CCCNC(C)(C)[C@@H]3CC[C@]12C
active: DU-145 prostate -78.7% [100 µM] | K-562 leukemia -19.2% [100 µM] | MALME-3M melanoma -78.9% [100 µM] | MDA-MB-231 breast -74.7% [100 µM] | RXF 393 renal -70.1% [100 µM] | SF-268 CNS -48% [100 µM] | SF-295 CNS -77.8% [100 µM] | SF-539 CNS -86% [100 µM] | UACC-257 melanoma -72.3% [100 µM] | M14 melanoma -58.6% [100 µM] | HCT-15 colon -53.6% [100 µM] | HT29 colon -64.7% [100 µM] | SNB-75 CNS -84.4% [100 µM] | SNB-19 CNS -63.1% [100 µM] | U251 CNS -63.3% [100 µM] | PC-3 prostate -65% [100 µM] | SK-MEL-5 melanoma -71.2% [100 µM] | UACC-62 melanoma -95.2% [100 µM] | LOX IMVI melanoma -46% [100 µM] | SK-MEL-28 melanoma -87.1% [100 µM]

CNC(=O)c1cc(Oc2ccc3nc(NC(=O)c4ccc5ncccc5c4)sc3c2)ccn1
inactive: DU-145 prostate 105% | K-562 leukemia 93.7% | MALME-3M melanoma 80.5% | MDA-MB-231 breast 98.6% | RXF 393 renal 109% | SF-268 CNS 97.4% | SF-295 CNS 86.9% | SF-539 CNS 107% | UACC-257 melanoma 93.1% | M14 melanoma 102% | HCT-15 colon 91.1% | HT29 colon 69.9% | SNB-75 CNS 86.5% | SNB-19 CNS 95.1% | U251 CNS 93.6% | PC-3 prostate 93.2% | SK-MEL-5 melanoma 86.4% | UACC-62 melanoma 94.9% | LOX IMVI melanoma 99.6% | SK-MEL-28 melanoma 101%

Cn1cc(-c2nnc(-c3cn(C)c4ncc(Br)cc34)s2)c2cc(Br)ccc21
inactive: DU-145 prostate 95.4% | K-562 leukemia 97.8% | MALME-3M melanoma 78.1% | MDA-MB-231 breast 67.2% | RXF 393 renal 118% | SF-268 CNS 90.9% | SF-295 CNS 103% | SF-539 CNS 81.5% | UACC-257 melanoma 92.5% | M14 melanoma 97% | HCT-15 colon 98.4% | HT29 colon 100% | SNB-75 CNS 64.3% | SNB-19 CNS 94.9% | U251 CNS 85.2% | PC-3 prostate 90.3% | SK-MEL-5 melanoma 93.1% | UACC-62 melanoma 86.7% | LOX IMVI melanoma 95.8% | SK-MEL-28 melanoma 95.9%

CC(C)(C)c1cc(C(=O)N2CCC(C(=O)NCCN)CC2)cc(C(C)(C)C)c1
inactive: DU-145 prostate 116% | K-562 leukemia 103% | MALME-3M melanoma 95% | MDA-MB-231 breast 90.9% | RXF 393 renal 98.5% | SF-268 CNS 97.8% | SF-295 CNS 101% | SF-539 CNS 98.4% | UACC-257 melanoma 81% | M14 melanoma 113% | HCT-15 colon 103% | HT29 colon 80.5% | SNB-75 CNS 79.4% | SNB-19 CNS 88% | U251 CNS 88.2% | PC-3 prostate 92.5% | SK-MEL-5 melanoma 95.4% | UACC-62 melanoma 89.3% | LOX IMVI melanoma 99.6% | SK-MEL-28 melanoma 101%

CCN(CC)c1ccc(/C=C/c2ccc3cc(C)ccc3[n+]2CC)cc1
inactive: DU-145 prostate 20.1% | MDA-MB-231 breast 21.3% | RXF 393 renal 11.8% | SF-268 CNS 27.7% | SF-539 CNS 11.5% | HCT-15 colon 13.3% | SNB-19 CNS 24.8%
active: K-562 leukemia 6.51% | MALME-3M melanoma -2.01% | SF-295 CNS -22% | UACC-257 melanoma -19% | M14 melanoma 2.07% | HT29 colon -14.4% | SNB-75 CNS 7.55% | U251 CNS 9.59% | PC-3 prostate -0.319% | SK-MEL-5 melanoma -97.5% | UACC-62 melanoma 1.47% | SK-MEL-28 melanoma 2.66%

O=c1[nH]cnc2c1ccn2C1OC(CO)C(O)C1O (stereo unspecified)
inactive: DU-145 prostate 18.4% | K-562 leukemia 65.4% | MALME-3M melanoma 81.3% | MDA-MB-231 breast 45.3% | RXF 393 renal 43.1% | SF-268 CNS 76% | SF-295 CNS 69.2% | SF-539 CNS 80.4% | UACC-257 melanoma 86.2% | M14 melanoma 55.9% | HCT-15 colon 45.5% | HT29 colon 65.9% | SNB-75 CNS 74.6% | SNB-19 CNS 78.3% | U251 CNS 81.2% | PC-3 prostate 36.3% | SK-MEL-5 melanoma 83.1% | UACC-62 melanoma 73.3% | LOX IMVI melanoma 27.8% | SK-MEL-28 melanoma 91.2%

N#C/C(=C(/O)CCCO)c1nc2ccccc2c(=O)[nH]1
inactive: DU-145 prostate 102% | K-562 leukemia 102% | MALME-3M melanoma 90.3% | MDA-MB-231 breast 98.5% | RXF 393 renal 87.5% | SF-268 CNS 112% | SF-295 CNS 150% | SF-539 CNS 97.2% | UACC-257 melanoma 93.9% | M14 melanoma 105% | HCT-15 colon 103% | HT29 colon 108% | SNB-75 CNS 80.6% | SNB-19 CNS 105% | U251 CNS 103% | PC-3 prostate 92.9% | SK-MEL-5 melanoma 107% | UACC-62 melanoma 96% | SK-MEL-28 melanoma 110%

COc1ccc(/C=C(/C(=O)c2ccc(Cl)cc2)C(=O)C(F)(F)F)cc1
inactive: DU-145 prostate 99.2% | K-562 leukemia 92.1% | MALME-3M melanoma 107% | MDA-MB-231 breast 110% | RXF 393 renal 104% | SF-268 CNS 96.8% | SF-295 CNS 96.2% | SF-539 CNS 108% | UACC-257 melanoma 99.3% | M14 melanoma 120% | HCT-15 colon 99% | HT29 colon 82.1% | SNB-75 CNS 112% | SNB-19 CNS 93.5% | U251 CNS 94.1% | PC-3 prostate 102% | SK-MEL-5 melanoma 102% | UACC-62 melanoma 96.4% | SK-MEL-28 melanoma 106%

COc1cc(/C=C/C(=O)/C=C/c2ccc(-n3ccnc3)cc2)ccc1O
inactive: DU-145 prostate 54.4% | MALME-3M melanoma 79.3% | MDA-MB-231 breast 63.7% | RXF 393 renal 26.8% | SF-268 CNS 54.8% | SF-295 CNS 75.2% | UACC-257 melanoma 84.7% | M14 melanoma 104% | HCT-15 colon 82.2% | SNB-75 CNS 62.3% | SNB-19 CNS 76.9% | PC-3 prostate 62.4% | SK-MEL-5 melanoma 74% | UACC-62 melanoma 85.2% | SK-MEL-28 melanoma 86.7%
active: K-562 leukemia 7.93% | SF-539 CNS -0.198% | HT29 colon 3.46% | U251 CNS -0.424% | LOX IMVI melanoma -44%

Cn1cc(-c2noc(-c3cn(C)c4ncc(F)cc34)n2)c2cc(Cl)ccc21
active: SNB-75 CNS -24.2%
inactive: DU-145 prostate 80.3% | K-562 leukemia 77.2% | MALME-3M melanoma 48.1% | MDA-MB-231 breast 52.7% | RXF 393 renal 78% | SF-268 CNS 69.2% | SF-295 CNS 41.6% | SF-539 CNS 46% | UACC-257 melanoma 96.5% | M14 melanoma 78.6% | HCT-15 colon 65.8% | HT29 colon 25.5% | SNB-19 CNS 70.1% | U251 CNS 19.4% | PC-3 prostate 79.4% | SK-MEL-5 melanoma 87% | UACC-62 melanoma 77.8% | SK-MEL-28 melanoma 85.8%

— PubChem BioAssay (NCI)
